From PubChem BioAssay
Hits are enriched below; roughly 9.3% of the tested compounds scored in any of these assays.
VACV mCherry inh – inhibitors of vaccinia virus infection (mCherry reporter signal). Vaccinia virus mCherry reporter infection, fluorescence. 310,000 compounds, 0.63% hits. Potency, µM (titrated, usually from 36.5 µM), hits mostly inhibitors; calls by dose curve; tested in A549 cells; further: nearly all actives have a fitted effect of over 35% in size
HCV inhibitor – blocks hepatitis C virus; Huh7.5.1 HCVcc-Cre infection, luciferase reporter, 44 h; Potency, µM (series often up to 41.8 µM), hits mostly inhibitors; 340,000 compounds, 3.4% hits; AID 651820
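Reporter virus HCVcc-Cre (~0.5 moi) infects cells exposed to compound; seeding density 1,000 cells/well with 4 h settling beforehand. Luminescence, 15 sec read, taken 44 h post-infection following a 15 min RT substrate incubation.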
FMDV inh – antivirals against foot and mouth disease virus; FMDV antiviral cell-based qHTS; Potency, µM (highest dose often 57.9 µM), most hits filed as inhibitors; 410,000 compounds, 1.2% hits; AID 1159524; calls by dose curve; tested in HEK293T cells; further: read-out not given here; nearly all actives have a fitted effect of over 45% in size
Sm TGR block – inhibitors of Schistosoma mansoni thioredoxin glutathione reductase | 360,000 compounds, 3% hits | Potency, µM (doses to about 114 µM), most hits filed as inhibitors | purified TGR, DTNB reduction, TNB absorbance 405 nm | Q962Y6; further: nearly all actives have a fitted effect of over 60% in size
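First, TGR (20 nM dispensed) and NADPH were mixed with compound. Second, a 15 min room-temperature incubation followed. Third, further NADPH and then DTNB were added to start the reaction. Finally, TNB absorbance was monitored kinetically.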
VACV Venus inh – inhibitors of vaccinia virus (Venus reporter); Potency, µM (top dose mostly 36.5 µM), usual class: inhibitors; AID 720580; Vaccinia virus Venus reporter expression, fluorescence; 330,000 compounds, 0.46% hits; calls by dose curve; tested in A549 cells; further: nearly all actives have a fitted effect of over 30% in size
HCMV antiviral – inhibitors of human cytomegalovirus. 410,000 compounds, 4.5% hits. activity change, negative = inhibition, % at 57.5 µM. HFF cells, HCMV-luciferase reporter, 72 h; hits give low values; in the data active means activity change below about -60%; inconclusive means no clear call, values can overlap the other calls; inactive means above about -39%
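Steps: HFFs plated, 16 h 37C; compounds added; HCMV-luciferase added to MOI 1 PFU/cell; 72 h 37C; OneGlo reagent, 5 min room temperature; luminescence read, normalized to controls.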
Of the large screens only hits and unclear results are named; the others gave an inactive call. Unless noted, the call rests on the fitted dose curve; in most records, active means well fitted curve in the direction sought with a large enough effect; inconclusive means small, poorly fitted or top-dose-only effect, or another doubt; inactive means no such curve, though single readings can be large; an effect the other way counts as inactive or inconclusive.

CCc1ccc(/C=C2/Sc3ccccc3N(CC(=O)NCCCN3CCOCC3)C2=O)cc1	HCV inhibitor inconclusive, HCMV antiviral -60 (no result: VACV mCherry inh, VACV Venus inh)
Cc1c(C)c2ccc(OCC(=O)N[C@@H](Cc3ccccc3)C(=O)O)cc2oc1=O	HCMV antiviral -77
CCOc1ccc(-c2nc(C#N)c(N3CCN(CC)CC3)o2)cc1	HCV inhibitor inconclusive (no result: VACV mCherry inh, VACV Venus inh)
COCC(=O)Oc1c(S(=O)(=O)c2ccc(C)cc2)c(C)nn1C(C)(C)C	Sm TGR block inconclusive, HCMV antiviral -71
Cc1cc(C)c2c(CN(C)Cc3ccccc3)cc(=O)oc2c1	none (no result: HCV inhibitor, Sm TGR block)
Cc1ccc(O)c(C(=O)CC(=O)c2ccc(Cl)cc2)c1	HCV inhibitor 22µM, HCMV antiviral inconclusive (no result: VACV mCherry inh, VACV Venus inh)
CC(C)CCNC(=O)c1cccc(Cl)c1	none
Cc1ccccc1-c1ccc2ncnc(-n3ccnc3)c2c1	FMDV inh 40µM (no result: VACV mCherry inh, HCV inhibitor, Sm TGR block, VACV Venus inh, HCMV antiviral)
COc1ccc(C2C=C(c3ccccc3)Nc3nc(NC(=O)/C=C/c4ccccc4)nn32)cc1 (stereo not given)	none (no result: HCV inhibitor)
Cc1nn(-c2ccccc2)c(-n2cccc2)c1C(=O)NCCc1ccc(Cl)cc1	FMDV inh inconclusive, HCMV antiviral -100 (no result: HCV inhibitor)
Cc1c([N+](=O)[O-])cnc(Sc2ccccc2)c1[N+](=O)[O-]	HCV inhibitor inconclusive, FMDV inh 22µM, HCMV antiviral -99 (no result: VACV mCherry inh, Sm TGR block, VACV Venus inh)
O=C(COc1ccccc1Cl)Nc1ccc(CN2CCOCC2)cc1	HCV inhibitor 13µM (no result: VACV mCherry inh, VACV Venus inh)
CN1CCN(c2nc(-c3ccccc3O)nc3ccccc23)CC1	HCV inhibitor inconclusive
CCCn1c2c(c(O)c(C(=O)Nc3ncccc3C)c1=O)CCCC2	HCV inhibitor 11µM, HCMV antiviral inconclusive (no result: VACV mCherry inh, VACV Venus inh)
Cc1ccc(NS(=O)(=O)c2cccc3cccnc23)cc1Cl	HCV inhibitor inconclusive, HCMV antiviral -94 (no result: VACV mCherry inh, VACV Venus inh)
O=C(Nc1ccccc1)c1ccc(S(=O)(=O)N2CCC(C(=O)O)CC2)cc1	none
CCOc1ccc(-c2nc(C#N)c(N3CCCCCC3)o2)cc1	HCV inhibitor inconclusive, HCMV antiviral -70
COCC(=O)Oc1c(Sc2ccccc2[N+](=O)[O-])c(C)nn1C(C)(C)C	Sm TGR block inconclusive, HCMV antiviral -101
CC(C)c1ccc(NC(=O)COC(=O)c2cc(=O)[nH]c3ccccc23)cc1	none (no result: VACV mCherry inh, VACV Venus inh)
CCN(CC)CCOC(=O)c1ccc(NC(=O)CCCN2C(=O)S/C(=C/c3ccc(OC)cc3)C2=S)cc1	HCV inhibitor 14µM, FMDV inh 3.5µM (no result: HCMV antiviral)
COc1cccc(/C=C2/SC(=S)N(CCCC(=O)Nc3ccc(O)cc3)C2=O)c1	HCV inhibitor inconclusive, HCMV antiviral -99 (no result: VACV mCherry inh, VACV Venus inh)
Nc1cc(=O)[nH]c(SCC(=O)Nc2ccc(Oc3ccccc3)cc2)n1	none
CCc1nnc(SCC(=O)Nc2ccc3c(c2)OCO3)o1	HCMV antiviral inconclusive (no result: VACV mCherry inh)
CCN(CC)CCN1C(=O)c2cccc3cc(N)cc(c23)C1=O	VACV mCherry inh inconclusive, FMDV inh inconclusive, VACV Venus inh inconclusive, HCMV antiviral -99
COc1cccc(/C=C2\SC(=S)N(CCCC(=O)Nc3ccc(C(=O)O)cc3)C2=O)c1	HCMV antiviral -80
Cc1cn([C@H]2C[C@H](O)[C@@H](CNC(=O)[C@@H]3C[C@H](F)CN3)O2)c(=O)[nH]c1=O	none (no result: HCV inhibitor, Sm TGR block)
Cn1nccc1C(=O)N/N=C/c1cccnc1	none (no result: VACV mCherry inh, VACV Venus inh)
CCN(CC)c1ccc(/C=N/N2C(=O)c3ccccc3C2=O)c(O)c1	none
COc1ccc(C(=O)c2ccc(Cl)cc2)cc1	HCV inhibitor inconclusive (no result: VACV mCherry inh)
COc1cccc(-c2nc(N3CCCCC3C)c3ccccc3n2)c1O (stereo not given)	HCV inhibitor 8.9µM
Cc1ccc(NCCC(=O)c2ccc(Cl)cc2)cc1	Sm TGR block 6.3µM (no result: VACV mCherry inh, VACV Venus inh)
Cc1ccsc1C(=O)NNC(=O)C1C2C=CC(C2)C1C(=O)O (stereo not given)	none
CC(C)S(=O)(=O)c1csc(NC(=O)Nc2ccc(Cl)cc2)c1	none
C[C@H](CO)N1C[C@H](C)[C@@H](CN(C)S(=O)(=O)c2ccccc2)Oc2ccc(NC(=O)Nc3ccccc3)cc2C1=O	VACV mCherry inh inconclusive, VACV Venus inh 10µM, HCMV antiviral -73 (no result: Sm TGR block)
CCC(=O)Nc1nc2n(n1)C(c1ccc(OC)cc1)C=C(c1ccccc1)N2 (stereo not given)	Sm TGR block 4.5µM (no result: VACV mCherry inh, HCV inhibitor, FMDV inh, VACV Venus inh, HCMV antiviral)
CCCn1c(=O)c(C(=O)Nc2ccccc2C)c(O)c2ccccc21	HCV inhibitor inconclusive, Sm TGR block 45µM
O=C(CN1C(=O)/C(=C\c2cccc(Br)c2)Oc2ccccc21)NCCCN1CCOCC1	HCV inhibitor 6.3µM
CCCCn1c(=O)c(C(=O)NCc2ccco2)c(O)c2ccccc21	HCV inhibitor 14µM
Cc1nnc(SCC(=O)Nc2ccc3c(c2)OCO3)o1	HCMV antiviral -60
Cc1cc(OCC(=O)Nc2ccc(CN3CCOCC3)cc2)c2c(C)c(C)c(=O)oc2c1	HCV inhibitor 11µM, FMDV inh inconclusive (no result: VACV mCherry inh, VACV Venus inh)
COc1cccc(-c2cncnc2NCc2cnc(C)cn2)c1	none (no result: VACV mCherry inh, HCV inhibitor, Sm TGR block, VACV Venus inh, HCMV antiviral)
CC1(C)CSC(=NCc2ccccc2)N1	HCV inhibitor 10µM (no result: VACV mCherry inh, VACV Venus inh)
COc1ccc(S(=O)(=O)Nc2ccc3c(c2)C(=O)N([C@H](C)CO)C[C@H](C)[C@@H](CN(C)S(=O)(=O)c2ccc(OC)cc2)O3)cc1	VACV mCherry inh inconclusive, VACV Venus inh inconclusive, HCMV antiviral -92 (no result: Sm TGR block)
CCOc1ccc(N2C(=O)C3C(c4ccccc4F)NN(C(=O)c4ccc(C)cc4)C3C2=O)cc1 (stereo not given)	Sm TGR block 50µM
CCN1CCN(CCCNC(=O)c2ccc3c(=O)n(CCc4ccccc4)c(=O)[nH]c3c2)CC1	HCV inhibitor 10µM
O=C1c2cccc3cccc(c23)C(=O)N1CCO	HCMV antiviral inconclusive (no result: HCV inhibitor, Sm TGR block)
COc1cc(C)c(N)cc1C(C)C	none
CCCN1CCN(CCCNC(=O)c2ccc3c(=O)n(CCc4ccccc4)c(=O)[nH]c3c2)CC1	HCV inhibitor inconclusive
CCOC(=O)NC(=O)CSc1nc2ccc(C)cc2[nH]1	HCMV antiviral inconclusive
Cc1cccc(S(=O)(=O)N2CCn3cccc3C2C)c1 (stereo not given)	Sm TGR block 45µM
CCOc1ccc(OCC)c(S(=O)(=O)NCc2ccccc2)c1	none
COCCn1c(=O)[nH]c2cc(C(=O)NCCN3CCN(c4ccccc4F)CC3)ccc2c1=O	FMDV inh inconclusive (no result: VACV mCherry inh, VACV Venus inh)
COCc1cc(C)nc(SCC(=O)Nc2ccc3c(c2)OCCO3)c1C#N	HCV inhibitor inconclusive (no result: VACV mCherry inh, VACV Venus inh)
